Assay results taken from PubChem BioAssay (NCATS).
Where “and” joins values, the source holds several entries; their conditions need not be identical. Identical values can stand only once. Inconclusive results are not listed. Calls of active or inactive are those of the source. Unless noted, the call rests on the fitted dose curve; in most records, active means well fitted curve in the direction sought with a large enough effect; inconclusive means small, poorly fitted or top-dose-only effect, or another doubt; inactive means no such curve, though single readings can be large; an effect the other way counts as inactive or inconclusive.

Assays:
[1] = biological target: Beta-2 adrenergic receptor (Homo sapiens) (UniProt P07550); assay: qHTS validation assay of beta-arrestin-biased ligands of beta2-adrenergic receptor (AID 485366); further: 0% is about no effect
Summary of the method: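 Tango cells expressing recombinant beta2-AR and beta-arrestin with tTA-driven luciferase, in DMEM with 1% FBS. Compounds were titrated up to 46 microM for 18 hr at 37 degrees C. Luminescence was read 15 min after substrate; curves were fitted and class-assigned.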

[2] = biological target: ATP-dependent 6-phosphofructokinase (Trypanosoma brucei brucei) (UniProt O15648); assay: qHTS Validation Assay to Find Inhibitors of T. brucei phosphofructokinase (AID 485368); further: potency means the concentration at half of the fitted maximal effect
Chain of ATP-dependent 6-phosphofructokinase (Trypanosoma brucei brucei) (O15648 whole entry, looked up): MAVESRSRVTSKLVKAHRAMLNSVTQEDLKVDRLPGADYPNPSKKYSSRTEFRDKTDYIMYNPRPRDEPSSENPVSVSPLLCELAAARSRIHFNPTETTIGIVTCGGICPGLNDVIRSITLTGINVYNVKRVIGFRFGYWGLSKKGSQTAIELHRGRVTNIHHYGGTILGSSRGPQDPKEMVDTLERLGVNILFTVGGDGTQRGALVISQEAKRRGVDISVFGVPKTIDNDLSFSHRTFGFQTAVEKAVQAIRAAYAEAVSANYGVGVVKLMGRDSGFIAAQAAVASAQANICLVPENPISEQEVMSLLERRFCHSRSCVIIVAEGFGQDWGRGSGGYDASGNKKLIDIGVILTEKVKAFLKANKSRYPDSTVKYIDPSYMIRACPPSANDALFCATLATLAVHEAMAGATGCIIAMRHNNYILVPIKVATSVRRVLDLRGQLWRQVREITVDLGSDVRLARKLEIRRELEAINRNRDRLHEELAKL
Summary of the method: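 Activity was read as ADP production by luminescence (ADP-Glo) after 45 min at room temperature. The enzyme was 1.25nM PFK in 0.1M TEA pH 8.0 with 0.5 mM F6P, 0.1mM ATP and 5 mM MgCl2. Compounds were titrated up to 57 uM and % activity normalized to no-enzyme and full-enzyme controls.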

[3] = Quantitative high throughput screen for delayed death inhibitors of the malarial parasite plastid, 96 hour incubation (AID 488745); further: series mostly up to about 29 µM; on the % scale 0 is the no-effect control and ±100 the full control effect; nearly all actives have a fitted effect of over 70% in size
Summary of the method: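 Luciferase-expressing P. falciparum in erythrocytes (2% hematocrit, 0.1% parasitemia) incubated with compound for 96 h at 37 C, 5% CO2, in RPMI 1640 with 0.5% Albumax. Growth inhibition read as decreased luminescence.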

[4] = Quantitative high throughput screen for delayed death inhibitors of the malarial parasite plastid, 48 hour incubation (AID 488752); further: on the % scale 0 is the no-effect control and ±100 the full control effect; nearly all actives have a fitted effect of over 65% in size
Summary of the method: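 Erythrocytes infected with firefly luciferase-expressing P. falciparum (2% hematocrit, 0.1% parasitemia) cultured with compound for 48 h at 37 C, 5% CO2, in RPMI 1640/0.5% Albumax. Growth inhibition read as loss of luminescence.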

[5] = biological target: Thioredoxin reductase 1, cytoplasmic (Rattus norvegicus) (UniProt O89049); assay: qHTS Assay for Substrates of Mammalian Selenoprotein Thioredoxin Reductase 1 (TrxR1) (AID 488772);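 further: NADPH fluorescence in the first read after selenite addition and not the 8 min delta; series mostly up to about 57 µM; 0% is about no effect; a drop in NADPH fluorescence below the no-compound background marks a TrxR1 substrate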
Chain of Thioredoxin reductase 1, cytoplasmic (Rattus norvegicus) (O89049 whole entry, looked up): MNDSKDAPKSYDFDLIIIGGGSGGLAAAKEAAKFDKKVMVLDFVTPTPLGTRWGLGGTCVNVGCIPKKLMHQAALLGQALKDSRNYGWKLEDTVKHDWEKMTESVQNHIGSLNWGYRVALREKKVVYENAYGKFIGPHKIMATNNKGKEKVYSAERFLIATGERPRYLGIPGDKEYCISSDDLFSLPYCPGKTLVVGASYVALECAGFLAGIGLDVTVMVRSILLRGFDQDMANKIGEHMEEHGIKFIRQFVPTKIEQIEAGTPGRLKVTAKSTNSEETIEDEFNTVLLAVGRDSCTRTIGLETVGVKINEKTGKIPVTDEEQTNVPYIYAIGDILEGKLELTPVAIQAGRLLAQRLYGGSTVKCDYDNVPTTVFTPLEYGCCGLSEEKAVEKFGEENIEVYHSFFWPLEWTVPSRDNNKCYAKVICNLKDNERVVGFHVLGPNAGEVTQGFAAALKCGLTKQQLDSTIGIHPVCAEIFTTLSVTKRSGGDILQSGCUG
Summary of the method: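 Quantitative HTS in Tris-HCl buffer at pH 7.5 with EDTA and Tween-20, using rat TrxR1, 400 uM NADPH and 400 uM selenite (final). A fall in initial NADPH fluorescence relative to background marked substrate behaviour.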

[6] = biological target: Flap endonuclease 1 (Homo sapiens) (UniProt P39748); assay: qHTS Validation Assay for the Inhibitors of Human Flap endonuclease 1 (FEN1) (AID 488816); further: potency means the concentration at half of the fitted maximal effect
Chain of Flap endonuclease 1 (Homo sapiens) (P39748 whole entry, looked up): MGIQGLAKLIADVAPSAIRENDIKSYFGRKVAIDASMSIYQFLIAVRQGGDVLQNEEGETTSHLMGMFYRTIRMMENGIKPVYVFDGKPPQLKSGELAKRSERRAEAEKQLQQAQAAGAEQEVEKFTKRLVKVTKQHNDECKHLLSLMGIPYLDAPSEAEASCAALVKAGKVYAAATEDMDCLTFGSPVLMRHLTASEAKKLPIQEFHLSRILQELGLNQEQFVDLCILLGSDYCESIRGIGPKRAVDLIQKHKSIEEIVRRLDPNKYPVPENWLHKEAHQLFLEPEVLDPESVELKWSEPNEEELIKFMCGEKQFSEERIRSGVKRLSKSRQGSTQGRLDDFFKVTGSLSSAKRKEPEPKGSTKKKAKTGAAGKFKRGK
Summary of the method: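 FEN1, dispensed as a 10 nM reagent, was preincubated with pin-transferred compounds for 15 min at room temperature before substrate was added (50 nM final). Plates were read at 0 and 15 min, and a four-parameter Hill equation was fitted to the concentration-response data.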

[7] = biological target: M-phase phosphoprotein 8 (Homo sapiens) (UniProt Q99549); assay: qHTS Validation Assay for Inhibitors for MPP8 Chromodomain Interactions with Methylated Histone Tails (AID 488949); further: nearly all actives have a fitted effect of over 55% in size; further: potency means the concentration at half of the fitted maximal effect
Summary of the method: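 AlphaScreen read-out: streptavidin donor and nickel chelate acceptor beads (final 10 ug/mL), 30 min in the dark at RT. Complex of 50 nM MPP8 and 50 nM b-H3(1-18)K9me3 peptide had been exposed to compounds for 30 min beforehand.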

[8] = biological target: Chromobox protein homolog 1 (Homo sapiens) (UniProt P83916); assay: qHTS Validation Assay for Inhibitors of HP1-beta Chromodomain Interactions with Methylated Histone Tails (AID 488953); further: nearly all actives have a fitted effect of over 50% in size; further: potency means the concentration at half of the fitted maximal effect
Chain of Chromobox protein homolog 1 (Homo sapiens) (P83916 whole entry, looked up): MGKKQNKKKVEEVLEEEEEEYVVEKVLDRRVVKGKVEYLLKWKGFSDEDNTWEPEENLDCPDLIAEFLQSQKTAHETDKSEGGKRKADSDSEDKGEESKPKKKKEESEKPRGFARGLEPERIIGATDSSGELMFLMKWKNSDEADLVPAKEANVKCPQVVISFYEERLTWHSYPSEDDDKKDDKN
Summary of the method: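 HP1-beta (50 nM) preformed 30 min with biotinylated H3(1-18)K9me3 peptide (50 nM) in PBS pH 7.4, 0.01% Tween-20. Compounds added for 30 min at room temperature. Complex disruption read by AlphaScreen with streptavidin donor/nickel chelate acceptor beads (10 ug/mL each).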

[9] = biological target: Methanococcus maripaludis chaperonin (MmCpn) (UniProt Q6LX38); assay: High-Throughput Screening for Modulators of Cytosolic Chaperonin Activity: MmCpn Primary Screen (AID 488978);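 further: 50 nM MmCpn enzyme hydrolysing 30 µM ATP at 37 °C; 0% is about no effect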
Chain of Methanococcus maripaludis chaperonin (MmCpn) (Q6LX38 1-543): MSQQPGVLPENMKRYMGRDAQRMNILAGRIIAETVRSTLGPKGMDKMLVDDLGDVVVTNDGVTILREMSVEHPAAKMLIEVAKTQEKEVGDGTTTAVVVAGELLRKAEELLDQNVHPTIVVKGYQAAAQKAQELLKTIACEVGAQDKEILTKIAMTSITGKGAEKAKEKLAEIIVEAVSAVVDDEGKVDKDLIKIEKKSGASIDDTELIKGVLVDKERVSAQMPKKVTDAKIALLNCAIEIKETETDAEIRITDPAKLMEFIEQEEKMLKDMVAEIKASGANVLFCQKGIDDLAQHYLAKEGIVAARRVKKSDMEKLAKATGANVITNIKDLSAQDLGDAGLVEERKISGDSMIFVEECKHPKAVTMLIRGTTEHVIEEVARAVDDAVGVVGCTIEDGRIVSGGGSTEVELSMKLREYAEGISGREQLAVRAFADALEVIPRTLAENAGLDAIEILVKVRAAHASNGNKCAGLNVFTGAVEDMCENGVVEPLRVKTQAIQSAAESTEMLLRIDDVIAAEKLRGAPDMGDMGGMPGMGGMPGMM
Summary of the method: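 ADP formation read by HTRF Transcreener, 665/590 nm emission after 320 nm excitation. Enzyme: archaeal chaperonin at 50 nM final; substrate ATP 30 uM final; 10 min, 37C, after 5 min compound preincubation at RT.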

[10] = biological target: Transient receptor potential cation channel subfamily V member 1 (Homo sapiens) (UniProt Q8NER1); assay: HTS Assay for Compounds that Act as Enhancers of the Vanilloid Receptor 1 (AID 488979); further: 0% is about no effect
Chain of Transient receptor potential cation channel subfamily V member 1 (Homo sapiens) (Q8NER1 whole entry, looked up): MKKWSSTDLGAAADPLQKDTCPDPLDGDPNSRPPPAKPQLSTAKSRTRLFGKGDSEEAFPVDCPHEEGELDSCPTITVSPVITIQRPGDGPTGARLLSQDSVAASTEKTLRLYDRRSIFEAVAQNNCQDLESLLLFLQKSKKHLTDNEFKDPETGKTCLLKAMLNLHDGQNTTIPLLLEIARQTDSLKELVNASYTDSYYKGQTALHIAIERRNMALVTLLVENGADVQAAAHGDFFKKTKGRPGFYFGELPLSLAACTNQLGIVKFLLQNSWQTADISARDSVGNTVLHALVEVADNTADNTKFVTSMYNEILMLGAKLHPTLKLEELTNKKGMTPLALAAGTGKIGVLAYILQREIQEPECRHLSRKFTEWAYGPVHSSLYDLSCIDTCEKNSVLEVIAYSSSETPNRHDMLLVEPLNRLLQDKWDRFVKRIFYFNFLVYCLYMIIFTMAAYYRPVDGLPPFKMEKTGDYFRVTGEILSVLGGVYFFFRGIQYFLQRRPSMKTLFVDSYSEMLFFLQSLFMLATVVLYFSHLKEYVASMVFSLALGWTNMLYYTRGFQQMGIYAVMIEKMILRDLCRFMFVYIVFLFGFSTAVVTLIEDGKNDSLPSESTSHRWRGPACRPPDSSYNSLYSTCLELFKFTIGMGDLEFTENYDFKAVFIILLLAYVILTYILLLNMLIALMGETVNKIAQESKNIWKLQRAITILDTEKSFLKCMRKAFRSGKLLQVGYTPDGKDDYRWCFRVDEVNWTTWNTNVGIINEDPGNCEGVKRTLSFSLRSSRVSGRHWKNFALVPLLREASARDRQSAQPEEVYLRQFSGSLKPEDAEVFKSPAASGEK
Summary of the method: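 TRPV1-expressing cells loaded with Fluo-8 calcium dye; compounds added and calcium influx read kinetically for 3 min (agonist phase), then capsaicin at EC20 added and read 2 min more for enhancement. Fluorescence ex 480/em 520 nm.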

[11] = biological target: Thyrotropin receptor (Homo sapiens) (UniProt P16473); assay: qHTS Assay for Antagonists of the Thyroid Stimulating Hormone Receptor (AID 488980); further: series mostly up to about 58 µM; 0% is about no effect
Summary of the method: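 TSHR-HEK293 cells; 70 uM RO 20-1724 PDE inhibitor; compound + EC80 TSH (4 nM final); anti-cAMP cryptate antibody/cAMP-d2 in lysis buffer, 30 min RT; HTRF 665/620 nm read.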

[12] = biological target: D(1A) dopamine receptor (Homo sapiens) (UniProt P21728); assay: HTS Assay for Allosteric Agonists of the Human D1 Dopamine Receptor: Primary Screen for Agonists (AID 488981); further: potency means the concentration at half of the fitted maximal effect; on activation: 0% is about no effect
Summary of the method: (§1)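 Tetracycline-induced HEK293 T-REx cells force-coupled to calcium signalling were incubated overnight at 30 C and dye-loaded at room temperature. Calcium flux over 180 s after compound addition flagged agonists; a further 180 s read after EC20 dopamine flagged potentiators.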

[13] = Validation screen for small molecules that induce genotoxicity in human embryonic kidney (HEK293T) cells expressing luciferase-tagged ELG1 (AID 493106); further: 0% is about no effect
Summary of the method: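 HEK293T cells expressing luciferase-tagged ELG1, 2,000 cells/well, exposed to compound 16 hr at 37 °C, 5% CO2. Luciferase read after ONE-Glo, 30 min at room temperature; increased signal indicates genetic stress.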

[14] = biological target: ATPase family AAA domain-containing protein 5 (Homo sapiens) (UniProt Q96QE3); assay: Validation screen for small molecules that inhibit ELG1-dependent DNA repair in human embryonic kidney (HEK293T) cells expressing luciferase-tagged ELG1 (AID 493107);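 further: cells co-treated with the DNA-damaging agent 5-fluorouridine alongside compound; series mostly up to about 46 µM; on the % scale 0 is the no-effect control and ±100 the full control effect; inhibitors lower the ELG1-luciferase luminescence signal; nearly all actives have a fitted effect of over 70% in size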
Chain of ATPase family AAA domain-containing protein 5 (Homo sapiens) (Q96QE3 whole entry, looked up, the tested form may be a part): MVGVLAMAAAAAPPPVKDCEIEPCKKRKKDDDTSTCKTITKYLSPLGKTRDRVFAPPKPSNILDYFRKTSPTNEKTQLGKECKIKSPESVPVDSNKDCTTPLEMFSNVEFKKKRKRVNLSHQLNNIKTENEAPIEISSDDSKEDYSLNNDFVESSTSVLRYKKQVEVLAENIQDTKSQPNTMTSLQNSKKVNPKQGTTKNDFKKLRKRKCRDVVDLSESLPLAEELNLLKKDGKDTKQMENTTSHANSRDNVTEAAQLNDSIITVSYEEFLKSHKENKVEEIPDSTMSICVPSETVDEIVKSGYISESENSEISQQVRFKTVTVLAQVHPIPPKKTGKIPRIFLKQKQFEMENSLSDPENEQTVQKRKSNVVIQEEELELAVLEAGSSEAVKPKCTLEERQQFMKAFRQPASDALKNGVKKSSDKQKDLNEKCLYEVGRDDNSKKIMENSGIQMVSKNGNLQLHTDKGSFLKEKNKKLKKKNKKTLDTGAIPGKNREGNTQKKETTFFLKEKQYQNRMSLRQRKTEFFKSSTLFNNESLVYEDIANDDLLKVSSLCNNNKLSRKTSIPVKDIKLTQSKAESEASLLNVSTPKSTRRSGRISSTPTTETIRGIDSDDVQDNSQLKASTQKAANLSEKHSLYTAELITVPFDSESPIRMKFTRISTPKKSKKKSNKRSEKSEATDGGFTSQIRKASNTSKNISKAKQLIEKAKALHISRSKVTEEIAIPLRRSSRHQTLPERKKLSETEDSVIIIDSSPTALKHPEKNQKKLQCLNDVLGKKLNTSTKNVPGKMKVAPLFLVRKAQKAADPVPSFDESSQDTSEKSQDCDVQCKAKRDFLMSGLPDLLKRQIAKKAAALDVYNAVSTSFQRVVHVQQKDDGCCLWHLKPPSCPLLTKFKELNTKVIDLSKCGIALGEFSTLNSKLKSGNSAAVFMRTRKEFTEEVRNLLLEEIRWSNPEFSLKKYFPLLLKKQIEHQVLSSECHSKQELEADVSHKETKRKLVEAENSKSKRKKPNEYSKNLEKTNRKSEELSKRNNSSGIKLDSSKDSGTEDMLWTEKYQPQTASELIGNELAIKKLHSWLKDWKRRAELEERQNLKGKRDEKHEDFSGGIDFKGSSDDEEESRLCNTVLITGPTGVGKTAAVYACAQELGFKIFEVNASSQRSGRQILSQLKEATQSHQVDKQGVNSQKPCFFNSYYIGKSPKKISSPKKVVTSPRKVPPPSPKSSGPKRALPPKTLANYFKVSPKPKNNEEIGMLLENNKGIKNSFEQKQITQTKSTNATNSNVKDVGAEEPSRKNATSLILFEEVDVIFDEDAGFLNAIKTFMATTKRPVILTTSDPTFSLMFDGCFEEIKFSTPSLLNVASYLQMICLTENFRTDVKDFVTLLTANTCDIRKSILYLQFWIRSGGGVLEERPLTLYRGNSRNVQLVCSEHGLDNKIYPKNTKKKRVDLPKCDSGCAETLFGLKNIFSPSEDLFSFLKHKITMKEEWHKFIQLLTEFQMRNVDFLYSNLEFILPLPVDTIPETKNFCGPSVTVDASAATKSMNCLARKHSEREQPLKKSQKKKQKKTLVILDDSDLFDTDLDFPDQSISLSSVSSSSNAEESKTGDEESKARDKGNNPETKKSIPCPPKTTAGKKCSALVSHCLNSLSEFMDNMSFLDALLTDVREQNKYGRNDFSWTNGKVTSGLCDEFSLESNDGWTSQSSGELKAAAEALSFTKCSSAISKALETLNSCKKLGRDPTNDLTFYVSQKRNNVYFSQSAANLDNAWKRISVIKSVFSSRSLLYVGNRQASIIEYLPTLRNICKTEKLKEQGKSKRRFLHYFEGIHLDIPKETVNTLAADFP
Summary of the method: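 HEK293T cells expressing luciferase-tagged ELG1, 2,000 per well, treated with 5-fluorouridine plus compound for 16 h at 37 C. ONE-Glo luminescence after 30 min at room temperature reports ELG1 reporter level.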

[15] = biological target: Thyrotropin-releasing hormone receptor (Homo sapiens) (UniProt P34981); assay: qHTS for Small Molecule Agonists and Allosteric Enhancers of Human TRH Receptor: Validation Screen for Agonists (AID 493127;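 active means calcium activation more than 3 SD above the typical response in the agonist read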; further: 0% is about no effect); settings: TRH receptor agonist cell assay; at 2 µM; hits give high values
Summary of the method: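 TRHR cells loaded with fluo-8 calcium dye; FDSS kinetic fluorescence (Ex 480/Em 530) read at 1 s/cycle after 23 nL compound addition. Agonist-mode calcium response recorded before the 10 nM TRH (EC20) addition.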

[16] = biological target: Thioredoxin reductase 1, cytoplasmic (Rattus norvegicus) (UniProt O89049); assay: qHTS Assay for Inhibitors of Mammalian Selenoprotein Thioredoxin Reductase 1 (TrxR1) (AID 488773); settings: Potency: inhibition;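 further: drop in NADPH fluorescence over an 8 min run after selenite addition; series mostly up to about 57 µM; on the % scale 0 is the no-effect control and ±100 the full control effect; nearly all actives have a fitted effect of over 40% in size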
Summary of the method: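 Steps: enzyme (90 nM) plus NADPH (400 uM final), 5 min at ~22 deg C; compound added, 15 min; selenite (400 uM final) added; fluorescence followed for 8 min. Concentration-response curves derived from the normalized delta values.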

[17] = biological target: D(1A) dopamine receptor (Homo sapiens) (UniProt P21728); assay: HTS Assay for Allosteric Agonists of the Human D1 Dopamine Receptor: Primary Screen for Potentiators (AID 488982); further: potency means the concentration at half of the fitted maximal effect
Summary of the method: as §1

[18] = biological target: D(1A) dopamine receptor (Homo sapiens) (UniProt P21728); assay: HTS Assay for Allosteric Agonists of the Human D1 Dopamine Receptor: Primary Screen for Antagonists (AID 488983);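 further: calcium flux response to an EC80 dopamine challenge measured with no-wash dye; on the % scale 0 is the no-effect control and ±100 the full control effect; nearly all actives have a fitted effect of over 65% in size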
Summary of the method: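 Tetracycline-induced HEK293 T-REx D1 line, force-coupled to calcium flux, read with no-wash calcium dye. Compound added after 10 s baseline, read 180 s for agonism, then EC80 dopamine added and read a further 180 s.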

COc1cc(C(O)CO)ccc1O (stereo not drawn)
inactive: outcome [1] | Potency [2] | Potency [3] | Potency [4] | outcome [5] | Potency [6] | Potency [7] | Potency [8] | outcome [9] | outcome [10] | outcome [11] | Potency [12] | Potency [13] | Potency [14] | activation [15] 0.688%

C=C1C[C@@]23CC[C@H]4[C@@](C)(CCC[C@@]4(C)C(=O)O)[C@@H]2CC[C@]1(O)C3
inactive: outcome [1] | Potency [2] | outcome [5] | Potency [16] | Potency [6] | Potency [7] | Potency [8] | Potency [12] | Potency [17] | Potency [13]

CNC(=O)c1cc2c(cn1)[nH]c1ccccc12
inactive: outcome [1] | Potency [2] | outcome [5] | Potency [16] | Potency [6] | Potency [7] | outcome [9] | outcome [10] | outcome [11] | Potency [12] | Potency [17] | Potency [18] | activation [15] 0.75%

O=C(O)/C=C/c1ccc(O)c(O)c1
inactive: outcome [1] | Potency [2] | Potency [4] | outcome [5] | Potency [16] | Potency [6] | Potency [8] | outcome [9] | outcome [10] | outcome [11] | Potency [12] | Potency [17] | Potency [18] | Potency [13] | Potency [14] | activation [15] 0.25%

C[C@@H](NCCc1ccc(O)cc1)[C@@H](O)c1ccc(O)cc1
inactive: outcome [1] | Potency [2] | Potency [4] | outcome [5] | Potency [16] | Potency [6] | Potency [8] | outcome [10] | outcome [11] | Potency [12] | Potency [17] | Potency [13] | Potency [14] | activation [15] 1.12%

CCCn1c(=O)c(C)cn2nc(N)nc12
inactive: outcome [1] | Potency [2] | outcome [5] | Potency [16] | Potency [6] | Potency [7] | Potency [8] | outcome [9] | Potency [12] | Potency [17] | Potency [13] | Potency [14]

COc1cc(/C=C(\C#N)C(=O)c2ccc(O)c(O)c2)cc(I)c1O
inactive: outcome [1] | Potency [4] | outcome [5] | outcome [9] | outcome [10] | outcome [11] | Potency [13] | Potency [14]
active: Potency [2] 6.01 µM | Potency [6] 0.844 µM | Potency [7] 8.91 µM and 8.44 µM | Potency [8] 10 µM | Potency [12] 14.1 µM | Potency [17] 3.66 µM | activation [15] 53.1%

Nc1ncnc2c1nc(Sc1ccc(Cl)cc1)n2[C@H]1OC2COP(=O)(O)O[C@@H]2C1O (stereo partly drawn)
inactive: outcome [1] | Potency [2] | outcome [5] | Potency [16] | Potency [6] | Potency [7] | Potency [8] | outcome [9] | Potency [12] | Potency [17] | Potency [18] | Potency [14]

CCCn1c(=O)c2[nH]c(-c3ccc(S(=O)(=O)O)cc3)nc2n(CCC)c1=O
inactive: outcome [1] | Potency [2] | Potency [4] | outcome [5] | Potency [16] | Potency [6] | Potency [8] | outcome [10] | outcome [11] | Potency [12] | Potency [17] | Potency [18] | Potency [13] | Potency [14] | activation [15] 0.688%

O=C(O)c1cccnc1C(=O)O
inactive: outcome [1] | Potency [2] | Potency [4] | outcome [5] | Potency [16] | Potency [6] | Potency [7] | outcome [9] | outcome [10] | outcome [11] | Potency [17] | Potency [18] | Potency [13]

c1ccc(CN2CCC3(CCCc4ccccc43)CC2)cc1
inactive: outcome [1] | Potency [2] | outcome [5] | Potency [16] | Potency [6] | Potency [7] | Potency [8] | outcome [9] | outcome [10] | outcome [11] | Potency [12] | Potency [17] | Potency [18] | Potency [13] | activation [15] -8.25%

CC#CCOC(=O)c1c(C)nc2sc3c(c2c1N)CCC(O)C3 (stereo not drawn)
inactive: outcome [1] | Potency [2] | outcome [5] | Potency [16] | Potency [6] | Potency [7] | Potency [8] | outcome [10] | outcome [11] | Potency [12] | Potency [17] | Potency [18] | Potency [13] | Potency [14] | activation [15] 0.438%

O=C(O)Cc1c[nH]c2ccc(O)cc12
inactive: outcome [1] | Potency [2] | outcome [5] | Potency [6] | Potency [7] | Potency [8] | outcome [9] | outcome [10] | Potency [12] | Potency [17] | Potency [18] | Potency [13] | Potency [14] | activation [15] -0.188%

O=c1[nH]c(=S)[nH]c(-c2ccccc2)c1Cc1c(O)ccc2ccccc12
inactive: outcome [1] | Potency [2] | outcome [5] | Potency [16] | Potency [6] | Potency [7] | outcome [9] | Potency [12] | Potency [17] | Potency [13] | Potency [14]
active: Potency [8] 44.7 µM

CN1CC(O)C(O)C(O)C1CO (stereo not drawn)
inactive: outcome [1] | Potency [2] | outcome [5] | Potency [16] | Potency [6] | Potency [7] | Potency [8] | Potency [12] | Potency [17] | Potency [18] | Potency [13] | Potency [14]
